From the supplement of paper PMC11060735
Where a name gives a salt, the structure may show the parent alone. Hit rate of the full screen: of about 1,800 compounds, about 50 (3%) showed activity. Shown is part of a subset that was picked to be rich in actives. Values without a mark were called inactive.

Test system: mouse p16Ink4a+/- lung fibroblasts (INKBRITE, bleomycin-injured)
Assay: percentage of GFP+ (p16Ink4a+) fibroblasts among all cells in well; higher = less depletion of p16Ink4a+ cells, active = 20 or less
Conditions: 1 µM; 3 days

| Compound | percentage of GFP+ |
| --- | --- |
| O=C[C@H](O)[C@@H](O)[C@H](O)[C@H](O)CO [D-glucose] | 42.5% |
| N#Cc1ccc2[nH]c(O)c(-c3ccc(CN4CCOCC4)cn3)c2c1 | 40.8% |
| CCCN1CCCC[C@H]1C(=O)Nc1c(C)cccc1C [Ropivacaine, Ropivacaine Hydrochloride] | 46% |
| CC(C)(F)C[C@H](N[C@@H](c1ccc(-c2ccc(S(C)(=O)=O)cc2)cc1)C(F)(F)F)C(=O)NC1(C#N)CC1 [Odanacatib] | 44.3% |
| Cc1ccc([N+](=O)[O-])cc1S(=O)(=O)N(C)/N=C/c1cnc2ccc(Br)cn12 | 3.79% (active) |
| CC(C)c1c(C(=O)Nc2ccccc2)c(-c2ccccc2)c(-c2ccc(F)cc2)n1CC[C@@H](O)C[C@@H](O)CC(=O)O [Atorvastatin] | 41.6% |
| Nc1ccn([C@@H]2O[C@H](CO)[C@@H](O)[C@H]2O)c(=O)n1 [Cytidine] | 48.9% |
| CN(C)c1ccc(C(=O)NCCCCCCC(=O)NO)cc1 | 30.4% |
| CCCC(C)NC(=O)c1ccc(Cl)c(Cl)c1 (stereo unspecified) | 45.8% |
| COc1c(C)c(C(=O)c2ccc(N)c(C(=O)O)c2)n2ccccc12 | 39% |
| Nc1ccn([C@@H]2O[C@H](CO)[C@@H](O)C2(F)F)c(=O)n1 [Gemcitabine] | 17.1% (active) |
| COc1cc2nc(N3CCN(C(=O)C4COc5ccccc5O4)CC3)nc(N)c2cc1OC (stereo unspecified) [Doxazosin] | 44.1% |
| Cc1nc2n(c(=O)c1CCN1CCC(c3noc4cc(F)ccc34)CC1)CCCC2 [Risperidone] | 42.6% |
| CC(C)c1cc(C(C)C)c(CC(=O)NS(=O)(=O)Oc2c(C(C)C)cccc2C(C)C)c(C(C)C)c1 [Avasimibe] | 53.1% |
| Cc1nc(O)c(C#N)cc1-c1ccncc1 [Milrinone] | 37.8% |
| CN1CCN(C2=Nc3ccccc3Oc3ccc(Cl)cc32)CC1 [Loxapine] | 51.2% |
| COc1cccc2c1C(=O)c1c(O)c3c(c(O)c1C2=O)C[C@@](O)(C(=O)CO)C[C@@H]3O[C@H]1C[C@H](N)[C@H](O)[C@H](C)O1 [Doxorubicin] | 25.2% |
| CC(=O)NC[C@H]1CN(c2ccc(N3CCOCC3)c(F)c2)C(=O)O1 [Linezolid] | 52.5% |
| CO/N=C(/C(=O)N[C@H]1C(=O)N2C(C(=O)O)=C(Cn3ccc(=N)n3CCO)CS[C@H]12)c1csc(N)n1 [Cefoselis Sulfate] | 17.3% (active) |
| CC(C)C1CCC(C(=O)N[C@H](Cc2ccccc2)C(=O)O)CC1 (stereo partly specified) [Nateglinide] | 46.5% |
| COc1ccccc1N1CCN(CCN2C(=O)CC3(CCCC3)CC2=O)CC1 [Bmy 7378 Dihydrochloride] | 43.4% |
